Records with an inconclusive call do not appear. The source holds several records for some structures; these can differ, active in one and inactive in another. Activity calls are given as the source filed them. Unless noted, the call rests on the fitted dose curve.
Legend:
[1] = Nuclear factor erythroid 2-related factor 2/antioxidant responsive element (Nrf2/ARE) small molecule agonists: qHTS cell viability counter screen in human keratinocytes (AID 1919968; active means well fitted curve in the direction sought with a large enough effect in the repeat runs; an effect the other way counts as inactive or inconclusive; further: nearly all actives have a fitted effect of over 55% in size; further: potency means the concentration at half of the fitted maximal effect)
In short: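 In human HaCaT keratinocytes stably expressing an ARE-driven luciferase, compound exposure lasted 23 h at 37 C under 5% CO2. Viable cells are quantified with a protease-based fluorogenic reagent (CellTiter-Fluor) read 1 h after addition.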

[2] = target: KiSS-1 receptor (Homo sapiens) (UniProt Q969F8); assay: Human kisspeptin (KISS1R) small molecule agonists, calcium flux assay in KISS1R-HEK293 cells (AID 1920064; active means well fitted curve in the direction sought with a large enough effect in the repeat runs; an effect the other way counts as inactive or inconclusive)
In short: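 Concentration-response testing used 15 concentrations in triplicate on human KISS1R-expressing HEK293 cells. Calcium-dependent fluorescence (Ex/Em 480/540) was followed kinetically for 3 min after compound transfer.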

[3] = G protein-coupled receptor (GPCR) small molecule agonists, calcium flux assay: HEK293 wild type cell line counter screen (AID 1920065)
In short: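 Fluorescence intensity signals activation. After overnight (18 h) culture and a 1 h calcium dye load at 37 C, compounds are added by pin tool and the plate read at 480/540 nm for 3 min in 1 s steps.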

[4] = p53 small molecule agonists, cell-based qHTS assay with human liver microsomes: qHTS cell viability counter screen (AID 1963579); further: nearly all actives have a fitted effect of over 45% in size
In short: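 In this multiplexed counter screen, the reporter plates were subsequently treated with CellTiter-Glo so that cell viability, reflected by luminescence, could be recorded for p53RE-bla cells dosed 16 h with compounds under microsomal activation (HLM and NADPH).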

[5] = p53 small molecule agonists, cell-based qHTS assay with rat liver microsomes: qHTS cell viability counter screen (AID 1963580); further: nearly all actives have a fitted effect of over 45% in size
In short: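 After the beta-lactamase ratio was read, CellTiter-Glo was added to the same wells and luminescence measured at 30 min; cells had been treated 16 h at 37 C with compounds, rat liver microsomes and NADPH (0.5 mg/mL final each).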

[6] = p53 small molecule agonists, cell-based qHTS assay: qHTS cell viability counter screen (AID 1963581); further: nearly all actives have a fitted effect of over 45% in size; further: potency means the concentration at half of the fitted maximal effect
In short: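 Luminescence from CellTiter-Glo, reflecting ATP content, serves as the cytotoxicity measure; it is taken after the 2 h reporter substrate step in HCT-116 p53RE-bla cells dosed for 16 h at 37 C.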

[7] = p53 small molecule agonists, cell-based qHTS assay (AID 1963582; active means well fitted activation curve with a large enough effect in the signal ratio in the repeat runs, not every such curve was filed as active; the % refers to the signal ratio)
In short: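 After plating, p53RE-bla cells sat 5 h in the incubator; compounds or DMSO vehicle were pinned in; a 16 h incubation at 37 C followed; FRET substrate was added and, 2 h later at RT, fluorescence was measured.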

[8] = target: 5-hydroxytryptamine receptor 2A (Homo sapiens) (UniProt P28223); assay: 5-hydroxytryptamine receptor 2A (HTR2A) small molecule antagonists, cell-based qHTS assay (AID 1963586); further: nearly all actives have a fitted effect of over 45% in size
In short: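 CHO cells stably expressing human HTR2A were plated for 18 h at 37 C, then loaded with calcium dye for 1 h. Compounds were preincubated 5 min at room temperature before DOI (4 nM solution) was added. Kinetic fluorescence was read for 3 min.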

[9] = target: 5-hydroxytryptamine receptor 2A (Homo sapiens) (UniProt P28223); assay: 5-hydroxytryptamine receptor 2A (HTR2A) small molecule agonists, cell-based qHTS assay (AID 1963587); further: nearly all actives have a fitted effect of over 30% in size; further: potency means the concentration at half of the fitted maximal effect
In short: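 CHO cells stably expressing human HTR2A, plated 18 h, loaded with calcium dye 1 h at 37 C. Agonist mode: compounds added and intracellular calcium fluorescence recorded kinetically for 2 min at 1 sec intervals.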

[10] = target: Muscarinic acetylcholine receptor M1 (Homo sapiens) (UniProt P11229); assay: Cholinergic receptor muscarinic 1 (CHRM1) small molecule antagonists, cell-based qHTS assay (AID 1963588); further: nearly all actives have a fitted effect of over 40% in size
In short: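 Compounds were tested at 15 concentrations in three independent runs. Dye-loaded CHRM1-CHO cells were exposed 5 min at room temperature before stimulation by acetylcholine added at 50nM. Intracellular calcium was read kinetically on FDSS for 3 min.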

[11] = target: Muscarinic acetylcholine receptor M1 (Homo sapiens) (UniProt P11229); assay: Cholinergic receptor muscarinic 1 (CHRM1) small molecule agonists, cell-based qHTS assay (AID 1963589); further: nearly all actives have a fitted effect of over 35% in size
In short: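 Fluorescent calcium dye reports M1 activation in stably transfected CHO cells. Compounds, 15 concentrations, added after 1 h dye loading at 37 C; kinetic reading at 1 sec intervals.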

[12] = cAMP Responsive Elements (CRE) small molecule agonists, cell-based qHTS assay (AID 1963590)
In short: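 Compound exposure lasted 3 h at 37 C/5% CO2 in CRE-bla HEK 293T cells grown in assay medium with 10% dialyzed FBS and 25 mM HEPES. Reporter signal came from LiveBLAzer B/G FRET substrate, 2 h, room temperature.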

[13] = cAMP Responsive Elements (CRE) small molecule antagonists, cell-based qHTS assay (AID 1963591; active means well fitted inhibition curve with a large enough effect in the signal ratio in the repeat runs, not every such curve was filed as active; the % refers to the signal ratio)
In short: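 Stimulation used NKH477 at a final 0.25 uM for 3 h in compound-treated CRE-bla HEK293T cells, seeded 18 h beforehand. Reporter activity was measured with LiveBLAzer B/G FRET substrate after 2 h at room temperature.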

[14] = target: Beta-2 adrenergic receptor (Homo sapiens) (UniProt P07550); assay: Adrenergic beta2 receptor (ADRB2) small molecule antagonists, cell-based qHTS assay (AID 1963592); further: series mostly up to about 92 µM; nearly all actives have a fitted effect of over 50% in size
In short: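 Assay format: CHO-ADRB2 cells, 18-20hr seeding at 37C/5% CO2, then compound plus 1nM isoproterenol agonist mix for 0.5hr RT. Homogeneous time-resolved fluorescence cAMP detection after 1hr, expressed as 665/615 nm ratio.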

[15] = target: D(2) dopamine receptor (Homo sapiens) (UniProt P14416); assay: Dopamine D2 receptor (DRD2) small molecule agonists, cell-based qHTS assay (AID 1963594); further: nearly all actives have a fitted effect of over 35% in size
In short: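 HEK293 cells stably expressing human DRD2, pre-treated with PDE inhibitor Ro20-1724 (0.1 mM final) and compound 10 min at room temperature, then stimulated with NKH477 (200nM […]) for 30 min. cAMP read by HTRF (665/620 nm).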

[16] = target: D(2) dopamine receptor (Homo sapiens) (UniProt P14416); assay: Dopamine D2 receptor (DRD2) small molecule antagonists, cell-based qHTS assay (AID 1963595; active means well fitted inhibition curve with a large enough effect in the signal ratio in the repeat runs, with a control signal flat; the % refers to the signal ratio)
In short: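 HEK293 cells stably expressing DRD2, preincubated with 0.1 mM Ro20-1724 and compounds 10 min, were stimulated with 200 nM NKH477 plus 12 nM quinpirole for 30 min at room temperature; cAMP measured by HTRF (665/620 nm).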

[17] = p53 small molecule agonists, cell-based qHTS assay with human liver microsomes (AID 1963577);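 further: p53 response element beta-lactamase reporter cells with liver microsomes plus NADPH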
In short: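 16 h, 37 C exposure of p53RE-bla cells to compounds with human liver microsomes and NADPH (0.5 mg/mL final each); detection via LiveBLAzer mixture, 2 h dark at room temperature.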

[18] = p53 small molecule agonists, cell-based qHTS assay with rat liver microsomes (AID 1963578)
In short: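 With rat liver microsomes and NADPH present (0.5 mg/mL final each), p53RE-bla cells are treated with compound for 16 h at 37 C. LiveBLAzer detection mixture is then applied for 2 h at room temperature in the dark.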

[19] = target: Beta-2 adrenergic receptor (Homo sapiens) (UniProt P07550); assay: Adrenergic beta2 receptor (ADRB2) small molecule agonists, cell-based qHTS assay (AID 1963593);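 further: CHO cells stably overexpressing human ADRB2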
In short: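 CHO cells stably over-expressing ADRB2 were plated overnight at 37C, then dosed with compounds plus a stimulation mix containing 100uM IBMX and 25uM Ro-20-1724 for 0.5hr at room temperature. cAMP was measured by HTRF competition, 1hr.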

[20] = target: Gonadotropin-releasing hormone receptor (Homo sapiens) (UniProt P30968); assay: Human gonadotropin-releasing hormone receptor (GnRHR) small molecule agonists, calcium flux assay in GnRHR-HEK293 cells (AID 1920063); further: nearly all actives have a fitted effect of over 35% in size
In short: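 Intracellular calcium rise is the read-out: engineered human GnRHR HEK293 cells, dye-loaded, are exposed to DMSO-dissolved compounds and fluorescence at Ex/Em 480/540 is tracked for 3 min.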

Measured: Potency

Chain of Beta-2 adrenergic receptor (Homo sapiens) (P07550 whole entry, looked up): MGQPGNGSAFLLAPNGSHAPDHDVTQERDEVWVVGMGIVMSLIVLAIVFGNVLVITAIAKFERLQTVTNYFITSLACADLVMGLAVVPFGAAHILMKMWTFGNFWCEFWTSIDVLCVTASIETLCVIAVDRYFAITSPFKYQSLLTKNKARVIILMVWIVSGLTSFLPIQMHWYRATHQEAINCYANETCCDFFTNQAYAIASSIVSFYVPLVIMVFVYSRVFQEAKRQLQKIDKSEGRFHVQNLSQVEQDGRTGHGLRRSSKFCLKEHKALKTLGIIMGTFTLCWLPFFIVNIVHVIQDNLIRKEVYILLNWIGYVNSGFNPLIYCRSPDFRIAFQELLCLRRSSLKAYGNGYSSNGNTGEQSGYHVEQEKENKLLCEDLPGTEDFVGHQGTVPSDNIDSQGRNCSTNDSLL
Chain of Muscarinic acetylcholine receptor M1 (Homo sapiens) (P11229 whole entry, looked up): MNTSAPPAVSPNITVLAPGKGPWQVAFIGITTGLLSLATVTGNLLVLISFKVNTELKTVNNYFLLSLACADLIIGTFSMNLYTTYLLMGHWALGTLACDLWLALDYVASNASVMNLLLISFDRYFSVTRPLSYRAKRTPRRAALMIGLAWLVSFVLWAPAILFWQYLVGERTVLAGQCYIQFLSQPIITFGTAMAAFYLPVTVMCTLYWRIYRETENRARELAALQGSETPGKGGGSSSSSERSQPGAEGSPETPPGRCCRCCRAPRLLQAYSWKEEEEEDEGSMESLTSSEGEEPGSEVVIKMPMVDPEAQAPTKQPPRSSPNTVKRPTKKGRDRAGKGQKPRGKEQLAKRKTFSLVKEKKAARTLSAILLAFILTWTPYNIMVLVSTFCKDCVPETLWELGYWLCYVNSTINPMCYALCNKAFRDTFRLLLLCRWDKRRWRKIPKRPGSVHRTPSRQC
Chain of KiSS-1 receptor (Homo sapiens) (Q969F8 whole entry, looked up): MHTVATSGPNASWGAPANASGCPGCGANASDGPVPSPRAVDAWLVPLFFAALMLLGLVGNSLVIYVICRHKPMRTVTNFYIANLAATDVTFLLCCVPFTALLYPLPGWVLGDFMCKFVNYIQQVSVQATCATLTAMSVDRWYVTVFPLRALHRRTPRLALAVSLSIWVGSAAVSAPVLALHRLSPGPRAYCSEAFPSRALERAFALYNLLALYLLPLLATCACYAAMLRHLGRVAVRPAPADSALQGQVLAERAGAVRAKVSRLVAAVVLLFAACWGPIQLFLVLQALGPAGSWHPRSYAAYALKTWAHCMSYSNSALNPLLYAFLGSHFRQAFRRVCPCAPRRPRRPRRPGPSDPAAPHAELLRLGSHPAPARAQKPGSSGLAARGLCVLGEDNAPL
Chain of D(2) dopamine receptor (Homo sapiens) (P14416 whole entry, looked up): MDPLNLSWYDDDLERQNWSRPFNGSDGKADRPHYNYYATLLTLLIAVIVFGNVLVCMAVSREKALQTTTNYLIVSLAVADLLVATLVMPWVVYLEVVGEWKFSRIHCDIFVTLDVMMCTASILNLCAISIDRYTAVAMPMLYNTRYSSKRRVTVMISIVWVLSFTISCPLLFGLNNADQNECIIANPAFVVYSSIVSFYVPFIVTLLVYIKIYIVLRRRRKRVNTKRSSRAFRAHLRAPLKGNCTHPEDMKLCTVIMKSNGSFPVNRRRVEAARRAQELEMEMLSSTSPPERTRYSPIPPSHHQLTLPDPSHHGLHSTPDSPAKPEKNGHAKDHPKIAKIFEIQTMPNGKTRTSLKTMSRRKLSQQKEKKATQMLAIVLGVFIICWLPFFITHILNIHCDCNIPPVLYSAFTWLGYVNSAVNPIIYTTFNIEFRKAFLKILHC
Chain of 5-hydroxytryptamine receptor 2A (Homo sapiens) (P28223 whole entry, looked up): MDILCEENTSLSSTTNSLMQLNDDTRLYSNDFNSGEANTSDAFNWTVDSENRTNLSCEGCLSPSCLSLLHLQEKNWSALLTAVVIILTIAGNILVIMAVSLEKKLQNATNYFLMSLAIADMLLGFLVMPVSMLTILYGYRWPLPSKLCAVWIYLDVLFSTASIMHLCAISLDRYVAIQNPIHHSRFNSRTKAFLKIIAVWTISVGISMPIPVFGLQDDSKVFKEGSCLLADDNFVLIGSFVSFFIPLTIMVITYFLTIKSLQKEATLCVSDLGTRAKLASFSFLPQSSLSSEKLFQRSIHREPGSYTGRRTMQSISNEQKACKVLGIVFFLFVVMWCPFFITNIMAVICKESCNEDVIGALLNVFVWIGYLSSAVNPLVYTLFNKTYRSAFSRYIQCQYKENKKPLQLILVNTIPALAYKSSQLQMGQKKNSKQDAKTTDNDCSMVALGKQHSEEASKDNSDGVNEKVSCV
Chain of Gonadotropin-releasing hormone receptor (Homo sapiens) (P30968 whole entry, looked up): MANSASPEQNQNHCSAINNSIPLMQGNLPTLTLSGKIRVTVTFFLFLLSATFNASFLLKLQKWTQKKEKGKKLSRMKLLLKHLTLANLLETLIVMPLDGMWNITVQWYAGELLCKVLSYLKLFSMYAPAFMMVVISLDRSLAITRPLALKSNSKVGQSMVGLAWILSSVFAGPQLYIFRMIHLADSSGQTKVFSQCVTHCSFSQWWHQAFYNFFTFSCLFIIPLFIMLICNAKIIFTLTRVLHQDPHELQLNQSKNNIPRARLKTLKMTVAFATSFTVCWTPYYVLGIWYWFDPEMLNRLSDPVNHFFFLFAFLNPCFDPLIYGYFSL

CCC(C)OC(=O)N1CCCCC1CCO (centres undefined)
not listed: [17] | [18] | [19] | [20]
inactive: all other assays above

CCC(=O)OCCOc1ccccc1
not listed: [7] | [13] | [17] | [18] | [19] | [20]
inactive: all other assays above

S=c1nccc[nH]1
not listed: [3] | [6] | [11] | [19] | [20]
inactive: all other assays above

Nc1ccc2ccccc2c1S(=O)(=O)O
not listed: [4] | [7] | [13] | [17] | [19] | [20]
inactive: all other assays above

CC(=O)N1CCN(c2ccc(OC[C@H]3CO[C@](Cn4ccnc4)(c4ccc(Cl)cc4Cl)O3)cc2)CC1
inactive: [2] | [3] | [14] | [15]
active: [1] 54.5 µM

CCCCOCCOCCOCc1cc2c(cc1CCC)OCO2
41.3 µM (active) and inactive: [6]
not listed: [7] | [11] | [13] | [17] | [18] | [20]
inactive: all other assays above

C=CC(=O)NC(C)(C)C
not listed: [7] | [17] | [18] | [19] | [20]
inactive: all other assays above

COc1ccc2cc(CCC(C)=O)ccc2c1
not listed: [8] | [9] | [10] | [11] | [19] | [20]
inactive: all other assays above

CCCCOc1ccc(N)cc1
not listed: [20]
inactive: all other assays above

Nc1c(Cl)cc(Cl)cc1[N+](=O)[O-]
not listed: [6] | [13] | [15] | [20]
inactive: all other assays above

CC(C)(C)c1ccc(C(=O)O)cc1
not listed: [14] | [17] | [19] | [20]
inactive: all other assays above

CCC(C(=O)NC(=O)NC(C)=O)c1ccccc1 (centres undefined)
not listed: [2] | [3] | [7] | [8] | [17] | [18]
inactive: all other assays above

NCc1cccc(C2CCN(C(=O)c3ccc(C#Cc4ccccc4F)o3)CC2)c1
active: [1] 54.5 µM | [9] 21.9 µM
inactive: [2] | [3] | [18] | [4] | [11]

C=Cc1ccc(OC(C)=O)cc1
not listed: [5] | [11] | [15] | [16] | [20]
inactive: all other assays above
